Screening data: PubChem, National Center for Advancing Translational Sciences (NCATS)
TDP1 inh: TDP1 (human) enzyme inhibition; Q9NUW8; recombinant TDP1, AlphaScreen DNA substrate cleavage; Potency, µM (top dose mostly 130 µM), usual class: inhibitors; hit rate 0.28% among 350,000; AID 485290; further: nearly all actives have a fitted effect of over 40% in size
Target sequence (Q9NUW8 whole entry, looked up): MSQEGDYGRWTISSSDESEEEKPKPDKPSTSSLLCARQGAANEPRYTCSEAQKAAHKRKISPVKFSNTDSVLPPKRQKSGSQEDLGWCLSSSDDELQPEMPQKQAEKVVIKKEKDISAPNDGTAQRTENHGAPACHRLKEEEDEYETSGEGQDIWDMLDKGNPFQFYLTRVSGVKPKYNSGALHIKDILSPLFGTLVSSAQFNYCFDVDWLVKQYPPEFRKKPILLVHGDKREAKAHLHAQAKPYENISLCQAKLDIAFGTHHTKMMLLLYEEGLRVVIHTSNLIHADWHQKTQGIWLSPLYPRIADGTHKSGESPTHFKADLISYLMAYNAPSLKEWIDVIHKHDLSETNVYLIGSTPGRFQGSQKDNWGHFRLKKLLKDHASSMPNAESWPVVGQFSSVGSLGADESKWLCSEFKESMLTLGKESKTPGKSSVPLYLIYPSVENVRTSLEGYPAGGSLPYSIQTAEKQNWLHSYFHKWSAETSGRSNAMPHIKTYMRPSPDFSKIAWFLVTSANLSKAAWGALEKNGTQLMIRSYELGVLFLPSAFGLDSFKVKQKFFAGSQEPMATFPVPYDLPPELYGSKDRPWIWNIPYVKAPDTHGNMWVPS
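E. coli-derived human Tdp1, 1 nM final. Cpd preinc 15 min RT; substrate 15 nM final, 5 min RT; AS bead mix 10 ug/ml final, 10 min RT. Signal loss = tyrosine-FITC cleavage. No-enzyme wells = max signal.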
DT40 TDP1 no CPT: qHTS for Inhibitors of human tyrosyl-DNA phosphodiesterase 1 (TDP1): qHTS in cells in absence of CPT | DT40 Tdp1-/- hTDP1 cells, no CPT, ATP luminescence, 48 h | Potency, µM (highest dose often 46.2 µM), hits mostly inhibitors | hit rate 15% among 420,000 | AID 686978, 2013; further: nearly all actives have a fitted effect of over 55% in size
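A cellular qHTS used chicken DT40 cells lacking endogenous Tdp1 but carrying stably transfected human TDP1. Compounds were applied without camptothecin, and cell growth kinetics were judged by ATP-dependent luminescence after ≥48 hr.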
HepG2 tox: HepG2 cytotoxicity, counter-screen for TGF-b inhibitors. HepG2 CAGA-GFP viability, ATP luminescence, 18 h. Potency, µM (titrated, usually from 46.1 µM), usual class: cytotoxic. hit rate 0.76% among 410,000. AID 588856
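CellTiter-Glo luminescence gave cytotoxicity after 18 hours at 37 degrees C. The cells were HepG2 CAGA-GFP in 1% FBS DMEM, stimulated with 500 pg/mL TGF-beta after compound addition. %Activity was normalised to no-cell wells (complete cell-killing) and DMSO (no toxicity), and curves were fitted and classified.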
IL-1B inflam inh: blocks inflammasome-driven IL-1 beta release; THP-1 LPS/ATP IL-1B secretion, AlphaLISA, 16 h; active compounds read low; activity change, % at 57.5 µM; hit rate 4.7% among 360,000; AID 743279; in the data active means activity change below about -50%; inconclusive means mostly about -30% to -49%
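THP-1 cells pretreated 1 hr with compounds (up to 57.5 uM final), then stimulated with LPS (250 ng/mL final) plus ATP (1.25 mM final); secreted IL-1B measured by AlphaLISA after 16 hr, decreased signal indicating inhibition.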
DT40 TDP1 CPT: growth inhibition of DT40 Tdp1-/-;hTDP1 cells with camptothecin (screen for TDP1 inhibitors). Potency, µM (series often up to 46.2 µM), usual class: inhibitors. chicken DT40 Tdp1-/-;hTDP1 cells + 20 nM CPT, ATP luminescence, 48 h. hit rate 12% among 420,000; further: nearly all actives have a fitted effect of over 55% in size
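Chicken DT40 Tdp1-/- cells stably complemented with human TDP1 were seeded at 400 cells/well in medium containing 20 nM camptothecin, exposed to pin-transferred compounds, and grown at 37 °C for at least 48 hr. Viability was read as ATP luminescence.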
TGFb inhibitor: blocks TGF-b signaling; HepG2 CAGA-GFP TGF-b/SMAD3 reporter, GFP fluorescence, 18 h; TGF-beta stimulated, 500 pg/mL final; Potency, µM (top dose mostly 46.1 µM), most hits filed as inhibitors; hit rate 1.2% among 410,000; further: nearly all actives have a fitted effect of over 65% in size
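Per well, imaged GFP fluorescence of HEPG2 CAGA-GFP cells gives the signal; cells get compound, then TGF-beta (500 pg/mL final), 18 h at 37 degrees C; %Activity versus -TGF-beta and +DMSO controls.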
Numbers stand for hits; - = inactive; ? = inconclusive; . = no result given; [ ] = another dose, or the depositor's remark. Only some compounds are listed: those with a hit (about 19% of all), similar ones and a draw of the others. Unless noted, the call rests on the fitted dose curve; in most records, active means well fitted curve in the direction sought with a large enough effect; inconclusive means small, poorly fitted or top-dose-only effect, or another doubt; inactive means no such curve, though single readings can be large; an effect the other way counts as inactive or inconclusive.

SMILES | TDP1 inh | DT40 TDP1 no CPT | HepG2 tox | IL-1B inflam inh | DT40 TDP1 CPT | TGFb inhibitor
COc1cccc(Nc2ccc(Nc3cccc(OC)c3)nn2)c1 | - | ? | - | -99 | ? | -
CCOc1ccc(S(=O)(=O)NCc2ccccn2)c(C)c1C | . | - | - | - | 23.1µM | -
CC(C)C[C@@H]1O[C@H](CCc2ccccc2)Cc2[nH]c(=S)[nH]c(=O)c21 | . | ? | . | - | ? | .
CCOC(=O)c1c(-c2ccc(Cl)cc2)csc1NC(=O)CNCc1ccco1 | . | ? | - | - | ? | ?
CN(O)/C=C1\C(=O)Nc2ccccc21 | - | - | - | - | - | -
O=C(O)CN1C(=O)S/C(=C\c2cccnc2)C1=O | - | - | - | - | - | -
Cc1ccc(-n2ncc(C(=O)N3CCN(C4CCCCC4)CC3)c2C2CCN(C(=O)OC(C)(C)C)CC2)cc1C | - | 7.3µM | - | . | 8.2µM | -
Cn1c(/C(C#N)=C(\O)c2cccc(F)c2)nc2ccccc21 | - | ? | - | - | - | -
CCOc1ccc(C(=O)Oc2c(Sc3ccccc3)c(C)nn2C(C)(C)C)cc1OCC | - | ? | - | . | ? | -
COc1ccccc1NC(=O)Nc1ccnn1C1CCN(C(=O)c2cccnc2)CC1 | - | - | - | - | - | -
CCOc1ccc(-c2nc(-c3ccccc3)no2)cc1OCC | - | ? | - | - | ? | ?
CN(C)c1nc(/C=C(\C#N)C(N)=O)c(Cl)n1-c1ccc(F)cc1 | - | 21µM | - | -98 | 16µM | -
COc1ccccc1OC1=NS(=O)(=O)c2ccccc21 | - | 13µM | - | - | 20.6µM | -
O=C(NC1CCCC1)c1cc(S(=O)(=O)N2CCOCC2)c(Cl)cc1Cl | - | - | - | - | - | -
COc1cc(CN2CCN(c3cccc(Cl)c3)CC2)cc(OC)c1OC | - | 5.8µM | - | - | 7.3µM | -
O=c1[nH]c(SCc2ccc(Cl)cc2)nc2c1CCC2 | - | ? | - | - | - | -
CS(=O)(=O)c1nc(S(=O)(=O)c2ccc(Cl)cc2)c(N2CCN(CCO)CC2)s1 | - | - | - | -68 | ? | -
COc1ccc(NC(=O)/C(C#N)=C/c2cc(C)n(-c3ccc(F)cc3)c2C)cc1 | - | - | - | . | - | -
CCCCN(C)C(=O)c1oc2ccc(S(=O)(=O)N3CCCCCC3)cc2c1C | - | ? | - | -67.6 | 18.4µM | ?
O=C1C(=O)N(C2CCS(=O)(=O)C2)C(c2cccc(O)c2)/C1=C(/O)c1ccc(Cl)cc1 (centres undefined) | - | - | - | - | - | -
O=C(NCCC1=CCCCC1)NC12CC3CC(CC(C3)C1)C2 | - | ? | - | - | - | -
CCOC(=O)Cn1c(C)cc(=O)c2ccccc21 | - | - | - | ? | - | -
Cc1cc(=O)n2nc(N(C)CC(=O)NCc3ccccc3C)sc2n1 | - | - | - | . | - | -
CCc1nc2c(OCCc3cccc(OC)c3)cccn2c1N(C=O)Cc1ccc(OC)cc1 | . | ? | - | - | 18µM | -
CC(=O)N(Cc1ccccc1)Cc1nc2sc(C)c(C)c2c(=O)[nH]1 | - | 13µM | - | - | - | -
SMILES | TDP1 inh | DT40 TDP1 no CPT | HepG2 tox | IL-1B inflam inh | DT40 TDP1 CPT | TGFb inhibitor
Cc1onc(-c2ccc3c(c2)OCO3)c1-c1ccc2[nH]ccc2c1 | . | 16.4µM | - | -57.5 | 18.4µM | 12.6µM
CCc1c(C)sc2c1CCN(C(=O)Nc1cc(C)ccc1C)C2c1ccc(OC)cc1 (centres undefined) | - | 26µM | - | . | ? | -
O=C1/C(=C/c2cccnc2)CCc2c1[nH]c1ccccc21 | - | ? | - | -103 | 18µM | -
COc1ccc(CNC(=O)c2ccc3c(Cl)c4c(nc3c2)CCCC4)c(OC)c1 | - | 23µM | - | . | ? | ?
Cc1ccc(C)c2sc(NC(=O)c3ccc(N4CCCCC4)c([N+](=O)[O-])c3)nc12 | - | 23µM | - | ? | ? | -
COc1ccc2c(c1)Cc1sc(NC(=O)c3cccc(Br)c3)nc1-2 | - | ? | - | . | ? | -
COC(=O)c1c(NC(=O)CN2CCCc3ccccc32)sc(C)c1C | - | ? | - | - | 21µM | -
COc1ccccc1NC(=O)CN(C)S(=O)(=O)c1cccc2cccnc12 | - | 18µM | - | - | - | -
CCOc1cccc(N2C(=O)CC(N(CCc3ccc(OC)c(OC)c3)C(=O)CC)C2=O)c1 (centres undefined) | - | - | - | - | - | -
Cc1noc(C)c1-c1cncnc1Nc1ccccc1 | . | - | . | . | - | .
O=C(CCN1C(=O)/C(=C/c2ccccc2)SC1=S)NCCCN1CCOCC1 | -[0.0935 µM] | ? | - | -59 | ? | -
CC(C)Cc1nnc(NC(=O)CCC(=O)N2CCN(c3ccc(Cl)cc3)CC2)s1 | - | - | - | ? | 20.6µM | -
COc1ccc(-c2cc(C)no2)cc1S(=O)(=O)Nc1c(C)cc(C)cc1C | - | 20.6µM | - | . | ? | -
Cc1ccccc1CN1C[C@@H]2C[C@@H](c3cn[nH]c3-c3ccccc3)N3CCC[C@@]23C1=O | - | ? | - | -63 | ? | ?
C[C@@H](NC(=O)CN(c1ccccc1)S(=O)(=O)N(C)C)c1ccccc1 | - | . | - | . | . | -
CCc1ccc(C(=O)c2cn(CC(=O)Nc3ccc(OC)cc3OC)c3ccc(CC)cc3c2=O)cc1 | - | - | - | . | - | -
CC/C(=N\NC(=S)Nc1cccc(C)c1)c1ccccc1 | - | 5.2µM | - | - | 13µM | -
CCc1ccc(/C=N/NC(=O)c2c[nH]c3ccccc23)s1 | - | - | - | ? | 20.6µM | -
CCCC(=O)Nc1ccccc1C(=O)OCc1cc(=O)n2nc(C(C)C)sc2n1 | - | ? | - | . | ? | -
COc1ccc(-n2nnnc2-c2cnc(N3CCCC3)nc2C(F)(F)F)cc1 | - | 9.2µM | - | -55 | 8.2µM | ?
COc1cccc(-c2nc(CS(=O)(=O)CC(=O)Nc3ccc(C)c(Cl)c3)c(C)o2)c1 | - | - | - | . | - | -
CCOC(=O)C1(C)NC(c2ccc(N(C)C)cc2)C2C(=O)N(c3ccc(OC)cc3)C(=O)C21 (centres undefined) | - | - | - | - | - | -
